The subject of this assay is Aedes aegypti larvae. Put plainly: larval motility relative to same well at 0 h (fraction); higher = more motile (less active compound), active = 0.4 or less. Conditions: 10 µM. Summed up: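 Larvae (Aedes aegypti, hatched in pond salt solution with yeast at 25 °C and taken 18–24 h later) were plated at about 10 per 100 µL well. Compounds at 10 µM in 1% v/v DMSO were imaged with INVAPP at 0, 2 and 24 h, alongside solvent and larvicide controls on each plate. Reported relative motility is each well's score over its own starting score, as a median of three independent larval batches.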

A number with no mark means an inactive call.

For `O=C(O)CCNC(=O)c1ccccc1`, the larval motility by setting is: (2 h) 0.977; (24 h) 1.03.

As to `Clc1cc(Cl)c2c(c1)CCc1ccccc1C2n1ccnc1` (configuration not stated), the larval motility reads like this: (2 h) 0.769; (24 h) 0.987.

`Nc1ccc2oc(=O)ccc2c1I`: the larval motility (2 h) is 0.518 and the larval motility (24 h) was 0.509.

`COc1ccc(CNC(=O)C(NS(=O)(=O)c2ccc3nc(C)sc3c2)C(C)C)cc1` (configuration not stated): the larval motility (2 h) is 0.329 (active) and the larval motility (24 h) is 0.365 (active).

With `OC1O[C@H](CSc2ccc(F)cc2)[C@@H](O)[C@H]1O` (some centres not stated), the larval motility runs as follows: (2 h) 1.09; (24 h) 1.32.

`NC(=O)c1[nH]c2ccc(S(N)(=O)=O)cc2c1-c1ccccc1`: the larval motility by setting is: (2 h) 0.832; (24 h) 1.05.

For `O=[N+]([O-])/C(Br)=C/c1ccc(Br)o1`, the larval motility by setting is: (2 h) 1.13; (24 h) 0.796.

For `CSC[C@H]1CN(Cc2c[nH]c3c(N)ncnc23)C[C@@H]1O`, the larval motility reads like this: (2 h) 1.02; (24 h) 0.589.

As for `C=CCN(C(=O)OCc1ccc([N+](=O)[O-])cc1)C1CCN(CC[C@](C)(CN(C)S(=O)(=O)c2ccccc2)c2ccccc2)CC1`, the larval motility is, setting by setting: (2 h) 0.847; (24 h) 0.852.

`O=C(/C=C/n1cnc(-c2cc(C(F)(F)F)cc(C(F)(F)F)c2)n1)NNc1cnccn1`: the larval motility is, setting by setting: (2 h) 0.908; (24 h) 1.

Take `O=[N+]([O-])c1ccc2c(CCc3c[nH]c4ccccc34)c[nH]c2c1`: the larval motility is, setting by setting: (2 h) 1.12; (24 h) 0.813.

Turning to `COC(=O)Nc1nc2cc(S(=O)c3ccccc3)ccc2[nH]1` (configuration not stated), the larval motility by setting is: (2 h) 0.769; (24 h) 0.934.

For `Cn1cc(NC(=O)c2cc(NC(=O)c3ccc(/C=C/c4cnc5ccccc5c4)cc3)cn2C)cc1C(=O)NCCN1CCOCC1`, the larval motility (2 h) is 1.3 and the larval motility (24 h) was 0.773.

With `Cc1onc(-c2ccccc2Cl)c1C(=O)N[C@@H]1C(=O)N2[C@@H]1SC(C)(C)[C@@H]2C(=O)O`, the larval motility is, setting by setting: (2 h) 1.22; (24 h) 1.24.

For `O=C(Nc1nnc(-c2ccc(Cl)cc2)o1)c1ccc(F)cc1`, the larval motility (2 h) is 1.18 and the larval motility (24 h) is 0.816.

In the case of `CN(C)c1[nH]c(=O)ncc1F`, the larval motility reads like this: (2 h) 1.24; (24 h) 1.3.

Consider `COc1ccccc1NC(=O)c1ccccc1Sc1ccc([N+](=O)[O-])cc1`, for which the larval motility by setting is: (2 h) 0.911; (24 h) 0.861.

As for `O=C(CC1Sc2ncnn2C1=O)Nc1ccc(Br)cc1` (configuration not stated), the larval motility by setting is: (2 h) 0.859; (24 h) 0.722.

Turning to `NCCCc1ccccc1C(=O)Nc1ncc([N+](=O)O)s1`, the larval motility runs as follows: (2 h) 0.869; (24 h) 0.646.

With `C[C@H](c1cccc2ccccc12)N(C)Cc1ccccc1`, the larval motility is, setting by setting: (2 h) 1.02; (24 h) 1.26.

For the compound `FC(F)(F)Oc1ccc(Nc2ccc3cccc(Cl)c3n2)cc1`, the larval motility reads like this: (2 h) 0.563; (24 h) 0.29 (active).

For `CCc1c(OCC2CCC2)c2cc(F)ccc2[nH]c1=O`, the larval motility by setting is: (2 h) 1.07; (24 h) 1.08.

Turning to `C[C@@H]1O[C@@H]1P(=O)(O)O`, the larval motility is 0.617 (2 h) and 0.856 (24 h).

With `Cc1nc(N(C)C(=O)Cc2ccc(-c3ccccn3)cc2)sc1S(N)(=O)=O`, the larval motility runs as follows: (2 h) 1.62; (24 h) 1.81.

Consider `O=S(=O)(Nc1ccc(O)cc1)c1cccc2cccnc12`, for which the larval motility runs as follows: (2 h) 1.06; (24 h) 0.629.

For the compound `O=C(CCCC(F)(F)F)N1CCC(c2nc(-c3nccs3)no2)CC1`, the larval motility is 0.824 (2 h) and 1.08 (24 h).

`O=S(=O)(Nc1ccccc1)c1ccc(NC(=S)Nc2ccccc2)cc1`: the larval motility is, setting by setting: (2 h) 0.779; (24 h) 0.792.

Regarding `CC(C)/N=c1\cc2n(-c3ccc(Cl)cc3)c3ccccc3nc-2cc1Nc1ccc(Cl)cc1`, the larval motility is 0.957 (2 h) and 0.786 (24 h).

Turning to `O=C(O)COc1cccc2c1CC[C@](O)(COC(=O)N(c1ccccc1)c1ccccc1)C2`, the larval motility runs as follows: (2 h) 0.909; (24 h) 0.745.

With `COc1ccc(CNC(=O)C2CCN([C@H](C)c3cccc4ccccc34)CC2)cc1`, the larval motility is 0.771 (2 h) and 0.922 (24 h).

Regarding `CN(C)[C@@H]1C(=O)C(C(N)=O)=C(O)[C@@]2(O)C(=O)C3=C(O)c4c(O)c(NC(=O)CN5CCCC5)cc(F)c4C[C@H]3C[C@@H]12`, the larval motility was 0.841 (2 h) and 1.78 (24 h).
